# In all, about 48,000 compounds went through this assay and about 13,000 (27%) showed an effect of 50% or more. Some of the results follow.
# Test system: Wolbachia pipientis
# Assay: Anti-Wolbachia Cell-Based Screen
# Format: functional
# Design: scale not given: in the data most compounds retested in dose-response had high values
# Conditions: 5 µM
row,SMILES,Percent Effect
1,O=C(C1CCC1)N1CCN(c2snc3ccccc23)CC1,4.764%
2,Cn1ccnc1CN1CCCC(CO)(CCc2ccccc2)C1 (stereo not drawn),4.446%
3,CN(C)C(=O)CC1CC2(CCN(c3ncccn3)CC2)c2ccccc21.O=C(O)C(F)(F)F (stereo not drawn),8.977%
4,CN(C)Cc1nnc(C2CCCN(c3nc(C(N)=O)cs3)C2)n1C (stereo not drawn),10.64%
5,CN(C)[C@@H]1CN(Cc2ccoc2)C[C@@H]2CCCO[C@@H]21.O=C(O)C(F)(F)F.O=C(O)C(F)(F)F,-4.757%
6,N#Cc1c(SCCN2CCCCCC2)sc2c(O)cc(O)nc12,100.4%
7,CCc1cc(CN(C)C(=O)CN2CC3(CCNCC3)OC2=O)on1,3.162%
8,CCN(C)c1ncnc2c1CCN(Cc1ccoc1)CC2,5.87%
9,CC(C)NC(=O)CCCn1cnc2ccccc2c1=O,103.3%
10,O=C(NCc1nc[nH]n1)c1cc(COc2ccccc2F)[nH]n1,-17.12%
11,Cc1csc(CN2C[C@@H]3CN(S(C)(=O)=O)CCO[C@@H]3C2)n1,-30.25%
12,Cc1nn(C)c(Cl)c1C1CCCN1CCc1ccccn1 (stereo not drawn),5.429%
13,COCCNc1nc(C2CCCC2)nc2c1CCNCC2,12.56%
14,Cc1cccc(N2N=C(C(=O)NC(C)Cn3cccn3)CCC2=O)c1 (stereo not drawn),-20.26%
15,NC(=O)c1cccc(CCNC(=O)N2Cc3ccccc3C2)c1,2.881%
16,CCCNC(=O)C[C@@H]1CCN(C(=O)c2cccnc2)C[C@@H]1CC,-4.226%
17,OC1(CNCc2noc(Cc3ccccc3)n2)CNCCOC1 (stereo not drawn),7.869%
18,COCCC1COC2(CCN(C(C)=O)CC2)C1 (stereo not drawn),-6.336%
19,COCCCN1CC2(CCCN(CCn3cc(Cl)cn3)C2)CCC1=O (stereo not drawn),116.7%
20,CN1C[C@@H](C(=O)N2CCOCC2)[C@@]2(CCc3ccccc3C(=O)N2)C1,147.9%
21,Cc1ncsc1CCCn1ccnc1-c1cc2n(n1)CCCNC2,-0.1089%
22,O=c1c2c(ncn1CCCO)nc1n2CCC1,-24.45%
23,O=C(Cc1cc(F)cc(Cl)c1)N[C@@H]1CCNC[C@H]1O,-5.906%
24,COCCN1CCCn2c(nc(CNS(C)(=O)=O)cc2=O)C1.O=C(O)C(F)(F)F,96.89%
25,NS(=O)(=O)c1cnn(-c2ccc(NC(=O)C3CCCCC3)cn2)c1,-15.76%
26,CCOCCCNC(=O)c1cc(Br)c2c(c1)OCCO2,-17.45%
27,CCn1cnnc1C1CCN(C(=O)c2c(C)oc(C)c2C)CC1,107.2%
28,CCc1cnc(N)nc1NCCN1CCCCC1,1.893%
